Test results reported in PubChem BioAssay.
Active and inactive are the calls of the source.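 The calls were made as follows, unless noted: active = NADPH fluorescence slope more negative than the mean of all samples by about 3 SD, 99.7% confidence; inactive = the rest.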

How the values were obtained:
[1] = inhibitors of TNFa-induced NFkB p65 translocation, primary screen, imaging, HUVEC, MLSMR starter and 10KST1 sets (AID 438;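 active = inhibition above 20% together with a positive visual image hit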;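 also: compound added about 3h40 before a 20 min TNFalpha stimulation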;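 as to inhibition: signal is the nuclear over cytoplasmic p65 intensity ratio per well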); conditions: HUVEC TNFa-induced p65 nuclear translocation; cell count: measured here: nuclei count (cytotoxicity indicator), at 2.08 µM; inhibition: at 2 µM, stronger effect = higher value, 0% TNFa-plus-vehicle, 100% no-TNFa wells
[2] = reduction of polyQ htt aggregates in cells – imaging, exon1htt(103Q)mCFP cells, high-content imaging, primary screen (AID 483;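 active = visual image review flags a hit and inhibition of aggregation exceeds 20%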;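 also: compound exposure lasted 3 days before fixation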;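 as to nuclei count: percent of the per-plate median nuclei count of sample wells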); conditions: exon1htt(103Q)mCFP cell line, aggregate imaging, at 2 µM; inhibition of aggregation: stronger effect = higher value; nuclei count: measured here: cell count, toxicity
[3] = endothelial E-selectin expression blockers – imaging, HUVEC, immunofluorescence, MLSMR starter and 10KST1 sets, primary screen (AID 487;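 active = visually confirmed hit in the image check and inhibition above 20%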;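 as to inhibition: signal is fraction of cell area covered by stained E-selectin grains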;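 as to nuclei count: 100% = median nuclei count of all wells on the same plate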); conditions: HUVEC TNFalpha-induced E-selectin immunofluorescence imaging, at 2 µM; inhibition: stronger effect = higher value; nuclei count: measured here: cell number, toxicity
[4] = biological target: Voltage-gated potassium channel subunit beta-2 (Rattus norvegicus) (UniProt P62483); assay: inhibitors of rat Kvbeta2 reductase activity – biochemical, NADPH fluorescence, primary screen (AID 622;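 active = fluorescence slope higher than the sample average by over 3 SD, cut at about -0.22 in these data, passing the limit was not always enough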;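 also: slope of raw intensity against log time taken from 70 to 1610 s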); conditions: recombinant KvBeta, 4-cyanobenzaldehyde reduction, at 10 µM, stronger effect = higher value
[5] = biological target: Voltage-gated potassium channel subunit beta-2 (Rattus norvegicus) (UniProt P62483); assay: enhancers of rat Kvbeta2 NADPH turnover – biochemical, NADPH fluorescence, primary screen (AID 623); conditions: Recombinant KvBeta, NADPH fluorescence decrease slope, 10 min; at 10 µM; stronger effect = lower value;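 also: fluorescence intensity change per second fitted from 20 to 320 s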
[6] = biological target: Alpha-2C adrenergic receptor (Homo sapiens) (UniProt P18825); assay: compounds altering alpha2C-coupled GIRK flux – cell-based, HEK293 alpha2C/GIRK1/2, thallium flux, primary screen (AID 624;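 active = fluorescence slope after compound addition differing from the mean of all screened samples at 99.7% confidence, in either direction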;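 also: slope of fluorescence ratio to pre-addition baseline per second over 15 to 24 s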); conditions: thallium flux BTC fluorescence, at 10 µM, actives lie on both sides
[7] = blockers of RIG-like receptor reporter activation – cell-based, Sendai virus stimulus, luciferase, 10K MLSCN set, TLR/RLR signaling modifier project, primary screen (AID 602276;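 active = inhibition at or above 50% at 10 µM; inactive = inhibition below 50%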;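 also: firefly luciferase from ISG56 promoter only with Renilla not read in this screen; 0% = Sendai virus plus DMSO and 100% = medium plus DMSO without virus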); conditions: HEK293 RL24 IRF3 luciferase reporter, at 10 µM, stronger effect = higher value
[8] = TLR3 IRF3 reporter activation blockers – cell-based, poly I:C stimulus, luciferase, 10K MLSCN set, primary screen (AID 602277;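 active = inhibition of the reporter signal at or above 50%; inactive = inhibition below 50%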); conditions: HEK293-TLR3 RL24 IRF3 luciferase reporter, at 10 µM, stronger effect = higher value

Sequence of Voltage-gated potassium channel subunit beta-2 (Rattus norvegicus) (P62483 whole entry, looked up): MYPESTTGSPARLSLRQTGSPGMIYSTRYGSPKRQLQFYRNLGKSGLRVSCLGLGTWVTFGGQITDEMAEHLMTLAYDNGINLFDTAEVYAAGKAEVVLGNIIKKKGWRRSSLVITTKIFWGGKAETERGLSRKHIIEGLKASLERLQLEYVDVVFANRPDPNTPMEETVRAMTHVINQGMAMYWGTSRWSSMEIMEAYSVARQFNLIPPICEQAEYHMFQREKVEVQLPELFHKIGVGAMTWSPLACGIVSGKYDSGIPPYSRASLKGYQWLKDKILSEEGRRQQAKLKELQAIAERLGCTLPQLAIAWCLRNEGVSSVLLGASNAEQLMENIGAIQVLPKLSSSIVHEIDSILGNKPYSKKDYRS
Sequence of Alpha-2C adrenergic receptor (Homo sapiens) (P18825 whole entry, looked up): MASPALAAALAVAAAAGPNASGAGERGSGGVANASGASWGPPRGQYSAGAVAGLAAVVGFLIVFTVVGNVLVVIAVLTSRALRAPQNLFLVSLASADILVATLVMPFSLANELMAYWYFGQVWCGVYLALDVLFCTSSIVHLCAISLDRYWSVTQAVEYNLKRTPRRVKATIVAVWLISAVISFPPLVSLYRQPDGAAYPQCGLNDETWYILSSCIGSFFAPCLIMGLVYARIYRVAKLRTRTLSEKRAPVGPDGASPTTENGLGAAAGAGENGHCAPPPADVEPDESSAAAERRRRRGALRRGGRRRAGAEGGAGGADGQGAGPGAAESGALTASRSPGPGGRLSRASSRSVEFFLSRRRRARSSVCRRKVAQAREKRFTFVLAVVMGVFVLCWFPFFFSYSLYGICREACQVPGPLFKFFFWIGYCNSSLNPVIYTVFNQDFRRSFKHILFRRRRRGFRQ

Structure (SMILES) | cell count [1] | inhibition [1] | inhibition of aggregation [2] | nuclei count [2] [%] | inhibition [3] | nuclei count [3] [%] | fluorescence slope [4] | NADPH fluorescence slope [5] | slope [6] | inhibition [7] | inhibition [8]
O=C(Nc1nc(-c2ccc(S(=O)(=O)N3CCCC3)cc2)cs1)C1COc2ccccc2O1 (centres undefined) | 731 | 3.6% (inactive) | -24.6% (inactive) | 91.5 | 24% (inactive) | 81.4 | -0.413 (inactive) | -2.5e-05 (inactive) | 0.00956 (active) | 7.86% (inactive) | 2.65% (inactive)
CCOC(=O)C(CC)n1nc(C)n2c(cc3sccc32)c1=O (centres undefined) | 526 | 7.7% (inactive) | 14.3% (inactive) | 110 | -25.8% (inactive) | 122 | -0.567 (inactive) | -3.4e-05 (inactive) | 0.0065 (inactive) | 10.8% (inactive) | 19.7% (inactive)
COc1ccc(CNC(=O)c2cc3c(=O)n4ccccc4nc3n(Cc3ccco3)c2=N)cc1 | 666 | -7.8% (inactive) | -28.6% (inactive) | 127 | -30.5% (inactive) | 113 | -0.597 (inactive) | -6e-07 (inactive) | 0.0063 (inactive) | 14.5% (inactive) | 20.4% (inactive)
Cc1ccccc1Cc1c(C)nc2c(C(=O)N3CCN(Cc4ccc5c(c4)OCO5)CC3)cnn2c1C | 631 | -4.4% (inactive) | 19.5% (inactive) | 132 | -11.8% (inactive) | 95.4 | -0.415 (inactive) | -1.3e-05 (inactive) | 0.00443 (inactive) | 10.8% (inactive) | 27.9% (inactive)
CS(=O)(=O)N(Cc1ccccc1)c1ccc(C(=O)N2CCOCC2)cc1 | 297 | 11.6% (inactive) | 23% (inactive) | 91.2 | 41.9% (inactive) | 96.9 | -0.516 (inactive) | -1.2e-05 (inactive) | 0.00702 (inactive) | -11.4% (inactive) | 0.146% (inactive)
Cc1ccc(CNc2cc(-c3nn4c(C)nnc4s3)ccc2C)s1 | 679 | 8.6% (inactive) | -34.9% (inactive) | 2.1 | -76.3% (inactive) | 102 | -0.444 (inactive) | -1.1e-05 (inactive) | 0.00646 (inactive) | 5.73% (inactive) | 13.7% (inactive)
Cc1nn(C)c(C)c1CN(C)C(=O)c1cc2nc(-c3ccco3)cc(C(F)(F)F)n2n1 | 419 | 5.7% (inactive) | -21.4% (inactive) | 128 | -33.1% (inactive) | 106 | -0.182 (inactive) | -2e-05 (inactive) | 0.00389 (inactive) | 1.09% (inactive) | -8.24% (inactive)
COC(=O)c1c(NC(=O)CSc2nnnn2C)sc(C)c1C | 446 | -0.5% (inactive) | -4.7% (inactive) | 95.6 | 30.9% (inactive) | 101 | -0.374 (inactive) | -3.1e-05 (inactive) | 0.00478 (inactive) | -19% (inactive) | -14.9% (inactive)
Cn1c(=O)c2c(nc(NCCCO)n2C/C=C/c2ccccc2)n(C)c1=O | 401 | -1.8% (inactive) | 1.8% (inactive) | 112 | -45.2% (inactive) | 153 | -0.336 (inactive) | 9.8e-06 (inactive) | 0.004 (inactive) | 22.3% (inactive) | 34.2% (inactive)
CCOc1ccc2[nH]c(=O)c(C(c3nnnn3Cc3ccco3)N3CCC(C)CC3)cc2c1 (centres undefined) | 218 | 0.8% (inactive) | 13.4% (inactive) | 97.1 | -65.3% (inactive) | 82.3 | -0.539 (inactive) | -2.2e-05 (inactive) | 0.00417 (inactive) | 13% (inactive) | 20.5% (inactive)
CN1CCC(NC(=O)c2cccs2)CC1 | 575 | 8.5% (inactive) | -27.2% (inactive) | 88.6 | -16.6% (inactive) | 112 | -0.547 (inactive) | -5e-05 (inactive) | 0.00687 (inactive) | 8.43% (inactive) | 33.8% (inactive)
CCS(=O)(=O)N1CCC(C(=O)NCCc2ccc(C)cc2)CC1 | 646 | -10.6% (inactive) | 2.7% (inactive) | 81.2 | -178% (inactive) | 136 | -0.596 (inactive) | 1.4e-05 (inactive) | 0.00666 (inactive) | -2.06% (inactive) | 10.2% (inactive)
NC(=O)c1ccccc1NC(=O)CN1CCOCC1 | 658 | -24.7% (inactive) | -45.9% (inactive) | 124 | -46.9% (inactive) | 105 | -0.492 (inactive) | -3.8e-05 (inactive) | 0.00501 (inactive) | 21.2% (inactive) | 20.7% (inactive)
CCC(C)(C)n1nnnc1C(c1cc2cc(OC)ccc2[nH]c1=O)N1CCc2ccccc21 (centres undefined) | 411 | -18.4% (inactive) | 9.8% (inactive) | 100 | -14.8% (inactive) | 116 | -0.592 (inactive) | -4.5e-05 (inactive) | 0.0033 (inactive) | 14.9% (inactive) | 29.5% (inactive)
